“And” between values parts separate entries of the source, which are not always exact repeats. Equal values may be shown once. Inconclusive results are not listed. Entries that show only a call come without a potency. A structure can be active in one record and inactive in another. The source made the active and inactive calls. Unless noted, calls come from the whole dose curve; as a rule, active = well fitted curve in the direction sought with a large enough effect in the repeat runs; inconclusive = weak or mixed curves; inactive = no such curve, though single readings can be large; an effect the other way counts as inactive or inconclusive.
What was measured:
[1] = qHTS assay to identify small molecule agonists of the peroxisome proliferator-activated receptor delta (PPARd) signaling pathway - cell viability counter screen (AID 743211); note: nearly all actives have a fitted effect of over 55% in size
How it was run: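 Viability of GeneBLAzer PPARd UAS-bla HEK293H cells was assessed after 17 h compound incubation at 37C, using CellTiter-Glo reagent added after the reporter read and luminescence recorded 30 min later.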

[2] = qHTS assay to identify small molecule antagonists of the peroxisome proliferator-activated receptor delta (PPARd) signaling pathway - cell viability counter screen (AID 743213); note: nearly all actives have a fitted effect of over 50% in size
How it was run: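 Same-well viability: cells pre-incubated 5 h, dosed with compound plus 300 nM L165041, kept 17 h at 37 C, FRET substrate 2 h RT, then CellTiter-Glo 30 min RT and luminescence.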

[3] = molecular target: Peroxisome proliferator-activated receptor delta (Homo sapiens) (UniProt Q03181); test: qHTS assay to identify small molecule antagonists of the peroxisome proliferator-activated receptor delta (PPARd) signaling pathway (AID 743215; active = well fitted inhibition curve with a large enough effect in the signal ratio in the repeat runs, not every such curve was filed as active; the % refers to the signal ratio;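 note: cells stimulated with agonist L165041 at 300 nM final during compound exposure; series mostly up to about 62 µM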)
How it was run: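 Antagonist-mode beta-lactamase reporter screen: HEK293H cells with UAS-bla under PPARd control, stimulated by 300 nM L165041 (final) alongside test compound for 17 h at 37 C, then FRET fluorescence after 2 h substrate incubation.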

[4] = molecular target: Bile acid receptor (Homo sapiens) (UniProt Q96RI1); test: qHTS assay to identify small molecule antagonists of the farnesoid-X-receptor (FXR) signaling pathway (AID 743217; active = well fitted inhibition curve with a large enough effect in the signal ratio in the repeat runs, not every such curve was filed as active; the % refers to the signal ratio)
How it was run: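 Beta-lactamase reporter under UAS control in HEK 293T cells; compound exposure 16 h at 37 °C in the presence of chenodeoxycholic acid (50 uM final); signal from B/G FRET substrate after 2 h at room temperature.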

[5] = qHTS assay to identify small molecule agonists of the farnesoid-X-receptor (FXR) signaling pathway - cell viability counter screen (AID 743218); note: nearly all actives have a fitted effect of over 45% in size
How it was run: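 In GeneBLAzer FXR-UAS-bla HEK 293T cells, compounds act for 16 h at 37 C. Cell viability is then scored in the reporter wells by CellTiter-Glo, 30 min at RT, luminescence.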

[6] = molecular target: Bile acid receptor (Homo sapiens) (UniProt Q96RI1); test: qHTS assay to identify small molecule agonists of the farnesoid-X-receptor (FXR) signaling pathway (AID 743220; active = well fitted activation curve with a large enough effect in the signal ratio in the repeat runs, not every such curve was filed as active; the % refers to the signal ratio)
How it was run: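 Beta-lactamase reporter under UAS control in GeneBLAzer FXR HEK 293T cells (5000/well) measured with LiveBLAzer FRET substrate after 2 h at room temperature. Compound exposure lasted 16 h at 37C.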

[7] = qHTS assay to identify small molecule antagonists of the farnesoid-X-receptor (FXR) signaling pathway - cell viability counter screen (AID 743221; active = well fitted cell-killing curve with a large enough effect in the repeat runs, not every such curve was filed as active; note: nearly all actives have a fitted effect of over 50% in size)
How it was run: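 Quantitative HTS of the Tox21 10K library run in parallel with the beta-lactamase reporter read. HEK 293T cells carrying a UAS-driven bla reporter got compound and 50 uM CDCA (final) for 16 h; ATP-based luminescence followed.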

[8] = molecular target: Vitamin D3 receptor (Homo sapiens) (UniProt P11473); test: qHTS assay to identify small molecule antagonists of the vitamin D receptor (VDR) signaling pathway (AID 743223; active = well fitted inhibition curve with a large enough effect in the signal ratio in the repeat runs, not every such curve was filed as active; the % refers to the signal ratio)
How it was run: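 Fluorescence from LiveBLAzer B/G FRET substrate, read after 2 h at room temperature, reflects beta-lactamase reporter activity in VDR-bla cells treated 16 h at 37C with compounds and agonist 1alpha,25-dihydroxyvitamin D3 (3 nM final).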

[9] = qHTS assay to identify small molecule agonists of the vitamin D receptor (VDR) signaling pathway - cell viability counter screen (AID 743224); note: series mostly up to about 63 µM; nearly all actives have a fitted effect of over 50% in size
How it was run: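 VDR-bla cell line, quantitative HTS format; 16 h compound incubation (37C, 5% CO2); ATP-based CellTiter-Glo luminescence measured in the reporter assay wells.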

[10] = qHTS assay to identify small molecule agonists of the NFkB signaling pathway - cell viability counter screen (AID 1159515; calls by dose curve; note: series mostly up to about 61 µM; nearly all actives have a fitted effect of over 55% in size)
How it was run: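 Viability in NFkB-bla ME-180 cells was measured by CellTiter-Glo luminescence, 30 min room temperature, in wells already treated 5 hr with compounds and read for reporter FRET.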

[11] = qHTS assay to identify small molecule agonists of the endoplasmic reticulum stress response signaling pathway (AID 1159516; active = well fitted activation curve with a large enough effect in the signal ratio in the repeat runs, not every such curve was filed as active; the % refers to the signal ratio)
How it was run: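 ER stress element reporter (bla) in HeLa. 1,500 cells/well, overnight attachment; 5 hr compound; 2 hr RT substrate; dual-emission fluorescence.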

[12] = qHTS assay to identify small molecule antagonists of the retinoid-related orphan receptor gamma (ROR-gamma) signaling pathway - cell viability counter screen (AID 1159520); note: nearly all actives have a fitted effect of over 50% in size
How it was run: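 Tet-on ROR gamma CHO cells (1,000/well) were plated 4 hr, given compounds in DMSO for 2 hr at 37 C, then induced with 1 uM final doxycycline for 16 hr. Viability was read as ATP by CellTiter-Glo luminescence after 30 min.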

[13] = molecular target: Nuclear receptor ROR-gamma (Homo sapiens) (UniProt P51449); test: qHTS assay to identify small molecule antagonists of the retinoid-related orphan receptor gamma (ROR-gamma) signaling pathway (AID 1159521; note: nearly all actives have a fitted effect of over 50% in size; note: potency is the fitted concentration of half-maximal effect)
How it was run: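 RORγ antagonism is scored from reduced reporter luminescence in Tet-on CHO cells. Induction used 1 uM final doxycycline hyclate for 16 h at 37 C, following a 2 h compound exposure.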

[14] = qHTS assay to identify small molecule agonists of the AP-1 signaling pathway - cell viability counter screen (AID 1159525; calls by dose curve; note: nearly all actives have a fitted effect of over 55% in size)
How it was run: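 ME-180 AP-1-bla, 2500 cells/well, Opti-MEM + 0.5% dialyzed FBS; overnight 37 °C; cpd 15-pt titration, 5 h 37 °C; CellTiter-Glo 30 min RT; luminescence read; normalised to TOAB and DMSO controls.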

[15] = qHTS assay to identify small molecule agonists of the AP-1 signaling pathway (AID 1159526; calls by dose curve)
[16] = molecular target: Retinoic acid receptor RXR-alpha (Homo sapiens) (UniProt P19793); test: qHTS assay to identify small molecule agonists of the RXR signaling pathway (AID 1159527; calls by dose curve; note: nearly all actives have a fitted effect of over 35% in size)
How it was run: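 qHTS of the Tox21 10K library in GeneBLAzer RXR-alpha HEK 293T cells carrying a beta-lactamase reporter […]; 16 hr treatment, 9-cis retinoic acid as agonist control, FRET read-out.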

[17] = molecular target: Peroxisome proliferator-activated receptor delta (Homo sapiens) (UniProt Q03181); test: qHTS assay to identify small molecule agonists of the peroxisome proliferator-activated receptor delta (PPARd) signaling pathway (AID 743212; calls by dose curve)
How it was run: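 GeneBLAzer PPARd UAS-bla HEK293H cells (beta-lactamase reporter under UAS control), plated and rested 5 h at 37 C, then exposed to compounds in DMSO at 37 C; LiveBLAzer B/G FRET substrate added, 2 h room temperature, fluorescence read.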

[18] = qHTS assay to identify small molecule antagonists of the vitamin D receptor (VDR) signaling pathway - cell viability counter screen (AID 743225); note: nearly all actives have a fitted effect of over 50% in size
How it was run: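 Cells (VDR-UAS-bla HEK 293T) are plated, rested 4 h at 37C, dosed with compound and 3 nM final 1-alpha,25-dihydroxy vitamin D3, and incubated 16 h. Viability is taken from CellTiter-Glo luminescence in the reporter wells.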

[19] = molecular target: Vitamin D3 receptor (Homo sapiens) (UniProt P11473); test: qHTS assay to identify small molecule agonists of the vitamin D receptor (VDR) signaling pathway (AID 743222; calls by dose curve)
How it was run: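 Agonist activity measured in VDR-bla reporter cells. Exposure 16 h, 37C, 5% CO2; detection by B/G FRET substrate, 2 h RT.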

Bile acid receptor (Homo sapiens), sequence (Q96RI1 whole entry, looked up): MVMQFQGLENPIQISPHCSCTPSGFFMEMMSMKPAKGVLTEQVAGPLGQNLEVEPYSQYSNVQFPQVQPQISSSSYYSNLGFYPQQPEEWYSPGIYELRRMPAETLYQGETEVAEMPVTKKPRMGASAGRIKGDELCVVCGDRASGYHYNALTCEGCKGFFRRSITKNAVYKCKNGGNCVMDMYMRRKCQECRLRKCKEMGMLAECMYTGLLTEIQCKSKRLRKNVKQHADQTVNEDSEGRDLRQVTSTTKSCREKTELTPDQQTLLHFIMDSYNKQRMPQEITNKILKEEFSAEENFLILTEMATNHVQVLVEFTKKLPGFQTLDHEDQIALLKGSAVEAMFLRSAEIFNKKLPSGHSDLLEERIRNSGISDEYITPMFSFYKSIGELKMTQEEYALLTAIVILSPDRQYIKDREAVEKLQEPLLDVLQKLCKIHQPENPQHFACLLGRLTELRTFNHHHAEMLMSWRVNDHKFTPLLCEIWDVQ
Vitamin D3 receptor (Homo sapiens), sequence (P11473 whole entry, looked up): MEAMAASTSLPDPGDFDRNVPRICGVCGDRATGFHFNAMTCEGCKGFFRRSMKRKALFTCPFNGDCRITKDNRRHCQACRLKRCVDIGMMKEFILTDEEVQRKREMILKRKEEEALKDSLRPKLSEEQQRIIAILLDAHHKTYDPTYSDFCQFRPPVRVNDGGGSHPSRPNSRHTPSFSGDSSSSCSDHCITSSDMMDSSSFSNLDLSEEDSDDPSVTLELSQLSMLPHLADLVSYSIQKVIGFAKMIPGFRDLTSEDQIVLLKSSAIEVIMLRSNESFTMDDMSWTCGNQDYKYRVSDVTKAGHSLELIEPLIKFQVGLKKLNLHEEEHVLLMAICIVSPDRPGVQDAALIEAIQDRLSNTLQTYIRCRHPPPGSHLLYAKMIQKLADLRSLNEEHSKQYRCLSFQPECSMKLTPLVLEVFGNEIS
Peroxisome proliferator-activated receptor delta (Homo sapiens), sequence (Q03181 whole entry, looked up): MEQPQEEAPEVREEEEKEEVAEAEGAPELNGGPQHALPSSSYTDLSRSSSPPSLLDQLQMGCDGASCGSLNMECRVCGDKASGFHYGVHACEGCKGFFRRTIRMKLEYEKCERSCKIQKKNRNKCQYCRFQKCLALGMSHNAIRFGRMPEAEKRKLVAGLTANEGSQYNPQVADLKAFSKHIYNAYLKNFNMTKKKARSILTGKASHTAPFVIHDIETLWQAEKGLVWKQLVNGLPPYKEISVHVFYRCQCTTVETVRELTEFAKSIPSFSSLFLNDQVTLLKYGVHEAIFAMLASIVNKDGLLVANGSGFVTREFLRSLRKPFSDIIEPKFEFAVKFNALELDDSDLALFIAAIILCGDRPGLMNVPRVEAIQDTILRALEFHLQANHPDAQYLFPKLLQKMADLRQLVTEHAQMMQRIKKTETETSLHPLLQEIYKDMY
Retinoic acid receptor RXR-alpha (Homo sapiens), sequence (P19793 whole entry, looked up): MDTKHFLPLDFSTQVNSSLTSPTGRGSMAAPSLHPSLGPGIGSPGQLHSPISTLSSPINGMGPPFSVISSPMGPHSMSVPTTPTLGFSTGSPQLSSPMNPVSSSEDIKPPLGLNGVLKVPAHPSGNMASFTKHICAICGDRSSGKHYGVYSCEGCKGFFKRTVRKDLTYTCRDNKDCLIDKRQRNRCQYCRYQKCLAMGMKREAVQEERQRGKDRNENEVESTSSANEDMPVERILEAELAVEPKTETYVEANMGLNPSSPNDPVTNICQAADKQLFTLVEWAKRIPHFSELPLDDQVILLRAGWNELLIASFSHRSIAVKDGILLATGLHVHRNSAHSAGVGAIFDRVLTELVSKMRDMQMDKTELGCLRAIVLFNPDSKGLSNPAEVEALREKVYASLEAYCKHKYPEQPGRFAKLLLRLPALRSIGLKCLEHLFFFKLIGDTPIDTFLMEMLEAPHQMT

| Compound | Potency [1] | Potency [2] | Potency [3] | Potency [4] | Potency [5] | Potency [6] | Potency [7] | Potency [8] | Potency [9] | Potency [10] | Potency [11] | Potency [12] | Potency [13] | Potency [14] | outcome [15] | Potency [16] | Potency [17] | Potency [18] | outcome [19] |
| --- | --- | --- | --- | --- | --- | --- | --- | --- | --- | --- | --- | --- | --- | --- | --- | --- | --- | --- | --- |
| Cc1ccc(Cl)cc1 | inactive | inactive | inactive | inactive | inactive | inactive | inactive | inactive | inactive | inactive | inactive | inactive | inactive | inactive | inactive | inactive |  |  |  |
| Cc1ccc(C)c(S(=O)(=O)O)c1 | inactive | inactive | inactive |  | inactive |  |  | inactive | inactive | inactive | inactive | inactive | inactive | inactive | inactive | inactive |  |  |  |
| OCC(CO)(CO)CO | inactive | inactive | inactive |  | inactive |  | inactive | inactive | inactive | inactive | inactive | inactive | inactive | inactive | inactive | inactive | inactive | inactive |  |
| CCCCCCCCC(=O)O | inactive | inactive | inactive |  | inactive |  |  |  | inactive | inactive | inactive | inactive | inactive | inactive | inactive | inactive |  |  |  |
| CCc1cccc(O)c1 | inactive | inactive | inactive | inactive | inactive | inactive | inactive | inactive | inactive | inactive | inactive | inactive | inactive | inactive | inactive | inactive |  | inactive | inactive |
| OCc1ccc(Cl)cc1Cl | inactive | inactive | inactive | inactive | inactive |  |  | inactive | inactive | inactive | inactive | inactive | inactive | inactive | inactive | inactive | inactive | inactive | inactive |
| CCCCCC(C)=O | inactive | inactive | inactive |  | inactive |  |  | inactive | inactive | inactive | inactive | inactive | inactive | inactive | inactive | inactive |  | inactive | inactive |
| NC(=O)c1ncn([C@@H]2O[C@H](CO)[C@@H](O)[C@H]2O)n1 | inactive | inactive | inactive |  | inactive |  | inactive |  |  | inactive | inactive | inactive | 4.56 µM (active) and 3.76 µM (active) | inactive | inactive | inactive | inactive |  |  |
| Brc1ccc(Oc2ccc(Br)cc2)cc1 | inactive | inactive | inactive |  | inactive |  | inactive | inactive | inactive | inactive | inactive | inactive | inactive | inactive | inactive |  | inactive |  |  |
| Oc1ccc(Cc2ccccc2O)cc1 |  | inactive | inactive | inactive | inactive | inactive |  | inactive | inactive | inactive | inactive | inactive | inactive | inactive | inactive | inactive | inactive |  | inactive |
| CC1(C)[C@@H](O[C@H]2O[C@H](C(=O)O)[C@@H](O)[C@H](O)[C@H]2O[C@@H]2O[C@H](C(=O)O)[C@@H](O)[C@H](O)[C@H]2O)CC[C@]2(C)[C@H]3C(=O)C=C4[C@@H]5C[C@@](C)(C(=O)O)CC[C@]5(C)CC[C@@]4(C)[C@]3(C)CC[C@@H]12 | inactive | inactive |  |  | inactive |  | inactive | inactive | inactive | inactive | inactive | inactive | inactive | inactive | inactive | inactive |  |  |  |
| Cc1ccccc1C=O | inactive | inactive | inactive |  | inactive |  |  | inactive | inactive | inactive | inactive | inactive | inactive | inactive | inactive | inactive | inactive | inactive | inactive |
| CC(=O)OC[C@H]1O[C@@](COC(C)=O)(O[C@H]2O[C@H](COC(C)=O)[C@@H](OC(C)=O)[C@H](OC(C)=O)[C@H]2OC(C)=O)[C@@H](OC(C)=O)[C@@H]1OC(C)=O | inactive | inactive | inactive |  | inactive |  | inactive | inactive | inactive | inactive | inactive | inactive | inactive | inactive | inactive | inactive | inactive |  | inactive |
| CN1Cc2c(N)cccc2C(c2ccccc2)C1 (configuration not stated) | inactive | inactive | inactive |  | inactive |  | inactive |  | inactive | inactive | inactive | inactive | inactive | inactive | inactive | inactive |  | inactive |  |
| Cc1cc(C)cc(O)c1 | inactive | inactive | inactive |  | inactive |  | inactive | inactive | inactive | inactive | inactive | inactive | inactive | inactive | inactive | inactive | inactive |  | inactive |
| O=c1c(O)c(-c2ccc(O)c(O)c2)oc2cc(O)cc(O)c12 | inactive | inactive |  |  | inactive |  | inactive | inactive | inactive | inactive | inactive | inactive | inactive and 43.6 µM (active) and 54.5 µM (active) | inactive | inactive | inactive |  | inactive | inactive |
| CC1(C)C(=O)N(Cl)C(=O)N1Cl | inactive | inactive |  |  | inactive |  | inactive | inactive | inactive | inactive | inactive | inactive | inactive | inactive | inactive | inactive |  |  |  |
| Nc1cccc(C(F)(F)F)c1 | inactive | inactive | inactive | inactive | inactive | inactive | inactive |  | inactive | inactive | inactive | inactive | inactive | inactive | inactive | inactive |  | inactive |  |
| O=[N+]([O-])c1cc(C(F)(F)F)ccc1Cl | inactive | inactive |  |  | inactive |  | inactive |  | inactive | inactive | inactive | inactive | inactive | inactive | inactive | inactive |  | inactive |  |
| CC(=O)Nc1ccc(CC(=O)O)cc1 | inactive | inactive |  |  | inactive |  |  |  | inactive | inactive | inactive | inactive | inactive | inactive | inactive | inactive |  | inactive |  |
| CC(C)(C)NC[C@H](O)COc1nsnc1N1CCOCC1 | inactive | inactive |  |  | inactive |  |  | inactive | inactive | inactive | inactive | inactive | inactive | inactive | inactive | inactive |  | inactive |  |
| CC/C=C(\C(=O)N[C@@H]1C(=O)N2C(C(=O)OCOC(=O)C(C)(C)C)=C(COC(N)=O)CS[C@H]12)c1csc(N)n1 | inactive | inactive |  |  | inactive |  | inactive | inactive | inactive | inactive | inactive | inactive | inactive | inactive | inactive | inactive |  | inactive | inactive |
